The campaign covered roughly 310,000 compounds. About 14,000 (4.5%) showed an effect of 50% or more. The effect is printed as a negative number. What follows is part of a selection rich in strong results, with near analogues and random picks from the rest.
Each molecule was assayed against human ether-à-go-go-related gene (hERG) potassium channel (human, UniProt Q12809) (assay: primary screen, population patch clamp on CHO cells stably expressing hERG; higher = less effect of the substance).
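Also: peak tail current of the secondary pulse compared with the same well before compound.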

Chain of human ether-à-go-go-related gene (hERG) potassium channel (Q12809 whole entry, looked up): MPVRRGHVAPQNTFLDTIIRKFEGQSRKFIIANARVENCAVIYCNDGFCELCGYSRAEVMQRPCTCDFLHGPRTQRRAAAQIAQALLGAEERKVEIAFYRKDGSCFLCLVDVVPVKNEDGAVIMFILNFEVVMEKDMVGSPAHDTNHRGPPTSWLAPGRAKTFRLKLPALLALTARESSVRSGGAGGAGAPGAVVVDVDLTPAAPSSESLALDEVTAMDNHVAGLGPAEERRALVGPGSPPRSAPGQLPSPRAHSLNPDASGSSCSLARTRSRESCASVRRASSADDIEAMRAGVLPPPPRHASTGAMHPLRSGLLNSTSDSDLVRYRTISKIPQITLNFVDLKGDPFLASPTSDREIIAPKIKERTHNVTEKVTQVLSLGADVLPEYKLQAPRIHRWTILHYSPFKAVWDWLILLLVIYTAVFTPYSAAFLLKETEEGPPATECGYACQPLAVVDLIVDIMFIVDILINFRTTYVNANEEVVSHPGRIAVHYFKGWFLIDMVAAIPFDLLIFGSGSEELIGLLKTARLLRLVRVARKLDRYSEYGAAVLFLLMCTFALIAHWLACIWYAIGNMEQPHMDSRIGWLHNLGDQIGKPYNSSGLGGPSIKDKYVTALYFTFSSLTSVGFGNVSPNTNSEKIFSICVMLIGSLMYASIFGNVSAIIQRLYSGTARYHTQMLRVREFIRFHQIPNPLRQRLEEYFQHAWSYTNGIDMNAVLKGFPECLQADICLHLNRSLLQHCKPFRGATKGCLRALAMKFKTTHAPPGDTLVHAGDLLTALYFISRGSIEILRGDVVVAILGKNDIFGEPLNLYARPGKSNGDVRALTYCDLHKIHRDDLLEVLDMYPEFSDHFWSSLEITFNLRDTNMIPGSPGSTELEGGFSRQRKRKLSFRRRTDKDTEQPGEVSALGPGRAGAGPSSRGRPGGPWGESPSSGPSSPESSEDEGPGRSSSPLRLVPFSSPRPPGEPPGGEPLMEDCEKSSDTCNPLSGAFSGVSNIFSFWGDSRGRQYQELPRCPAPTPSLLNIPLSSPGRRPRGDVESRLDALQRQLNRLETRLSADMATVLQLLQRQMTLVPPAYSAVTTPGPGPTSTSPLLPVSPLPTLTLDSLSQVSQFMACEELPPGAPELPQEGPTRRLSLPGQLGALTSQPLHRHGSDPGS

Compound | hERG current change (%, negative = inhibition) at 10uM [%]
CCn1c(SCC(=O)Nc2ccc3c(c2)OCO3)nnc1-c1ccccc1O | 7.21
COc1ccc(C(=O)COC(=O)CNC(=O)C2CCCCC2)c(OC)c1 | -11
COc1cccc(C(=O)NC(=S)N2CCN(c3ccc(C(F)(F)F)cc3[N+](=O)[O-])CC2)c1 | 1.6
Cc1ccc(CSCCNC(=O)c2cccc([N+](=O)[O-])c2)cc1 | -64.1
CN(C)c1nc(NCc2ccccc2)nc(N/N=C/c2cccc(Br)c2)n1 | 29.7
CCCCCCCNC(=O)c1cc(-c2ccncc2)nc2ccccc12 | 7.84
CCC(=O)Nc1cccc(NC(=O)c2cccc([N+](=O)[O-])c2)c1 | -61.2
Cc1ccc(-n2ncc3c2CC(C)(C)CC3NC(=O)c2ccc[n+]([O-])c2)cc1 (centres unmarked) | -1.89
Cl.O=C(CN1CCCCCC1)Nc1ccc(Oc2ccccc2)cc1 | -78.6
Cc1cc(C)nc(-n2nc(C)cc2NC(=O)CN2CCC(C)CC2)n1 | -65.6
CC(C)CCN(C(=S)Nc1cccc(F)c1)C1CCN(C(C)C)CC1 | -42.9
COC(=O)Nc1nn(-c2ccc(C)cc2)c(=O)c(C#N)c1C | 11.2
O=C(CSc1nnc(-c2ccncc2)n1-c1ccc(Cl)cc1)NCc1cccs1 | -15.3
O=C(Cc1cccc2ccccc12)Nc1ccc2c(c1)C(=O)NC2=O | 9.52
COc1ccccc1CNC(=O)c1cccc(N(C)C)c1 | -2.52
O=C(CC1C(=O)NCCN1CC1CCCCC1)NCc1ccc(F)cc1 (centres unmarked) | -20.3
CC(C)(C)NC(=O)NCc1ccco1 | 8.48
COc1cccc(C2C=C(c3ccc(OC)cc3OC)Nc3nnnn32)c1 (centres unmarked) | 1.76
O=C(NCC1CCCO1)c1ccc(COc2ccc(Cl)cc2)cc1 (centres unmarked) | -11.9
O=C(Nc1ccc2c(c1)OCO2)C1CCCCC1 | 0.102
Cc1cc(/C=C(/C#N)C(=O)Nc2ccccc2)c(C)n1-c1cccnc1 | -28.5
CCC(=O)Nc1ccc(NC(=O)c2cc3ccccc3o2)cc1 | -2.45
O=C(C[n+]1cc(-c2ccccc2)n2c1CCC2)Nc1nc(-c2ccccc2)cs1.[Cl-] | -35.1
Cc1c(CCC(=O)NCC(=O)NCC(=O)O)c(=O)oc2cc3oc4c(c3cc12)CCCC4 | 4.87
CCc1cccc(CC)c1NC(=O)C1CCN(C(=O)c2ccco2)CC1 | 2.93
COC(=O)c1ccc(CNC(=O)c2ccc3c(c2)S(=O)(=O)N=C2CCCCCN23)cc1 | -10.5
Cn1cccc1-c1nc2ccc(NC(=O)c3cccs3)cc2[nH]1 | -53.3

Compound | hERG current change (%, negative = inhibition) at 10uM [%]
CC(OC(=O)COc1ccccc1Cc1ccccc1)C(=O)N(C)c1ccccc1 (centres unmarked) | -0.572
CCOC(=O)NCN1C(=O)C2C3C=CC(C3)C2C1=O (centres unmarked) | -11.9
O=C(Nc1cccc(S(=O)(=O)N2CCOCC2)c1)c1ccc2ccccc2n1 | -1.59
CCN(CC)S(=O)(=O)c1cccc(-c2nnc(SCC(=O)NC)n2CCc2ccccc2)c1 | -27.3
Cc1cccc2sc(N(CCCN(C)C)C(=O)c3ccc(S(=O)(=O)N4CCc5ccccc5C4)cc3)nc12.Cl | 13.9
Cc1ccc(-c2csc3ncn(CC(=O)N4CCOCC4)c(=O)c23)cc1C | -5.43
Cc1ccc(CN2CC(C(=O)N(Cc3nnc(-c4ccccc4Cl)o3)C3CC3)CC2=O)cc1 (centres unmarked) | -45.2
COCC(=O)Nc1nc2n(n1)C(c1ccc(Cl)cc1)CC(c1ccc(OC)cc1)N2 (centres unmarked) | -73.8
Cc1ccc(Nc2nc(N)c3ccccc3n2)cc1Cl.Cl | 9.26
CCOC(=O)c1cnc(-n2nc(C)cc2C)nc1NCCO | 10.5
COc1cccc(C(=O)N2CCN=C2SCc2cccnc2)c1OC | 4.44
CCN(CC)CCOC(=O)C1(c2ccc(OC)c(OC)c2)CCCC1.Cl | -16.9
Cc1c(Cc2ccccc2)c(NCCN(C)C)n2c(nc3ccccc32)c1C#N | -32.4
CC(CN1CCCC1)OC(=O)c1ccc(F)cc1.Cl (centres unmarked) | -10.1
Cc1ccccc1NC(=O)C1CCN(C2=NS(=O)(=O)c3ccccc32)CC1 | -15.2
CC(=O)c1c(C)[nH]c(C(=O)OCc2nc3ccsc3c(=O)[nH]2)c1C | -13.6
CCOc1cc(C(=O)N/N=C/c2ccoc2)cc(OCC)c1OCC | 5.67
CN1CCN(C(=O)CNC(=O)Cc2ccc(Cl)cc2)CC1 | 5.31
CCN1CCN(c2c(C(=O)c3ccc(OC)cc3)cnc3ccccc23)CC1 | -80.3
O=C(CSc1ccc2nnc(-c3ccncc3)n2n1)Nc1ccc2c(c1)OCCO2 | 10.9
Fc1ccccc1C(c1nnnn1Cc1ccc2c(c1)OCO2)N1CCN(Cc2ccccc2)CC1 (centres unmarked) | -55.3
Cc1cc(OCc2cc(C(=O)N(C)C3CCOC3)no2)cc(C)c1Cl (centres unmarked) | -73.6
CCn1cc(C(=O)N2CCn3c(nc4ccccc43)C2)c(=O)c2ccc(C)nc21 | -12.4
O=C(NCC(=O)N(c1ccc(Cl)cc1)C(C(=O)NC1CCCC1)c1ccncc1)c1ccco1 (centres unmarked) | -5.29
COc1cnc(-c2ccccn2)nc1N(C)c1ccccc1 | 14.2
CCOc1cc(N2CCOCC2)c(OCC)cc1NC(=O)C1CC(=O)N(c2ccc(C)cc2)C1 (centres unmarked) | -2.64

Source: paper PMC4336329 (PLoS ONE, 2015)
